Among the data in PubChem BioAssay are composite z-score and z-score values, retold here.

Activity calls are given as the source filed them.

Assay [1] in a line: compounds binding Alexa647 anti-His antibody – biochemical, small-molecule microarray, 635 nm fluorescence, artefact control for SMM control protein annotation, primary screen (AID 1128).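 Also: score merges feature fluorescence with signal-to-noise for each printed compound spot.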 The following applies: higher = more signal.
The test system of assay [2] is Human papillomavirus type 1a E7 protein (residues 1-88). In words: HPV1a E7 small-molecule binders, primary screen, biochemical, small-molecule microarray, residues 1-88, 635 nm (AID 1129). The following applies: small-molecule microarray binding, fluorescence 635 nm; higher = more signal.
For assay [3], the target named is Focal adhesion kinase 1 (Homo sapiens) (UniProt Q05397). The assay is described as follows: PTK2 protein binding on printed compound slides – biochemical, small-molecule microarray, 635/667 nm fluorescence, BSA, DTT, primary screen (AID 1130).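 Also: composite of spot emission at 667 nm and signal to noise over triplicate slides.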 The following applies: 635 nm fluorescence, higher = more signal.
Sequence of Focal adhesion kinase 1 (Homo sapiens) (Q05397 whole entry, looked up): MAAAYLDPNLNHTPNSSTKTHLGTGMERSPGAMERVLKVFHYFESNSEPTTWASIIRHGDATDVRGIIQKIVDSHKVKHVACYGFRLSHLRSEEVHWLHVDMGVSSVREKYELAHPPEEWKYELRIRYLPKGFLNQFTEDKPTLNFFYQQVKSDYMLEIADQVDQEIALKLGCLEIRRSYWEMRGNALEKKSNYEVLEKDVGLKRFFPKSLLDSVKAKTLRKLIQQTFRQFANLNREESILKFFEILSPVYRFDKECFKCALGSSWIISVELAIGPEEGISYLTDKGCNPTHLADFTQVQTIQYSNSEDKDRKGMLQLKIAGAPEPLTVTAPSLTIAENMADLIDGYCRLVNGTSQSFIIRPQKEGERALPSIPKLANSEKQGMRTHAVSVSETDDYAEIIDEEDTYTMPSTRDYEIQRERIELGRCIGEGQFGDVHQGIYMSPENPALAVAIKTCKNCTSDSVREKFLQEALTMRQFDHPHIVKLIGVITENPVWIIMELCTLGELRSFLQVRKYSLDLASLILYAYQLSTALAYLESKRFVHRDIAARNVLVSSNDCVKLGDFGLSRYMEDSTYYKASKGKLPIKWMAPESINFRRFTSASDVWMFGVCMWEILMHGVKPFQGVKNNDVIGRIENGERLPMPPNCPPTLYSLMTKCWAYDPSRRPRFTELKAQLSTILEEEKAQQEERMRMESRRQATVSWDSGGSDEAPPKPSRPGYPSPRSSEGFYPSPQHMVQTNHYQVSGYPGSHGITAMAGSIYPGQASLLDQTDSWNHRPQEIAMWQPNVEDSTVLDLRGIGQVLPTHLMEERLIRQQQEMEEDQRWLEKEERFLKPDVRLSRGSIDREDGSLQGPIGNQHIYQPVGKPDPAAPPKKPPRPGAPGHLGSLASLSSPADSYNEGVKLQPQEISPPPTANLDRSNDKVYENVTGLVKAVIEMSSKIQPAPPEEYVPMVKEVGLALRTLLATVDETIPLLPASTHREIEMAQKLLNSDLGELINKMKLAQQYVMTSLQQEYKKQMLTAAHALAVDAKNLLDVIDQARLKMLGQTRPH
Assay [4] deals with Fibrinogen (Alexa647-labelled). The assay is described as follows: Alexa647-fibrinogen binding to printed small molecules – biochemical, small-molecule microarray, 635/667 nm fluorescence, artefact control for SMM control-protein annotation, profiling panel (AID 1131).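 Also: z-score merges 667 nm fluorescence with per-spot signal-to-noise over triplicate slides.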 Conditions: fibrinogen-A647 binding fluorescence, higher = more signal.
Assay [5] addresses Follistatin (Homo sapiens) (UniProt P19883). The assay is described as follows: FST protein binding to printed compounds – biochemical, small-molecule microarray, 635/667 nm fluorescence, primary screen (AID 1132). Conditions: 635 nm fluorescence, higher = more signal.
The target of assay [6] is Fibroblast growth factor 2 (Homo sapiens) (UniProt P09038). In words: basic fibroblast growth factor binding to printed compounds – biochemical, small-molecule microarray, 635/667 nm fluorescence, primary screen (AID 1133). Conditions: FGF2, fluorescence 635/667, higher = more signal.
Sequence of Fibroblast growth factor 2 (Homo sapiens) (P09038 whole entry, looked up): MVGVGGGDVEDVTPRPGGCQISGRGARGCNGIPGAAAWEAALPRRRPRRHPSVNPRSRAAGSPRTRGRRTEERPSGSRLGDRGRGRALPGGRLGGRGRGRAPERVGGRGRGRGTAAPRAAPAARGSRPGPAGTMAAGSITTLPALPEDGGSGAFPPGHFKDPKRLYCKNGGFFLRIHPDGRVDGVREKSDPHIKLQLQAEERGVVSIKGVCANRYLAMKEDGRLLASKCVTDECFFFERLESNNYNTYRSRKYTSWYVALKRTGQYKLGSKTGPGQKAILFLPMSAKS
Assay [7] can be described thus: JC-1 mitochondrial potential readout, lung cancer cells – cell-based, A549, JC-1 fluorescence, basal, 24 h, 100 nL, profiling panel (AID 1138).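 Also: A549 lung adenocarcinoma cells under basal conditions with no added stimulus; test concentration not given here.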 Conditions: higher = more signal.
In the next assay the test system is Lefty1. In words: Lefty1 protein binding to printed compounds – biochemical, small-molecule microarray, 635/667 nm fluorescence, primary screen (AID 1139). The following applies: fluorescence 635/667, higher = more signal.
Assay [8] relates to wheat germ agglutinin (Triticum aestivum), Alexa647-labelled. The assay is described as follows: Alexa647-WGA lectin binding to printed small molecules – biochemical, small-molecule microarray, 635/667 nm fluorescence, artefact control for SMM control-protein annotation, profiling panel (AID 1140).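 Also: score merges 667 nm feature emission with signal to noise over triplicate slides.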 The following applies: WGA-A647 binding, 635 nm fluorescence, higher = more signal.

For assay [9], the target named is Luciferin 4-monooxygenase (Photinus pyralis) (UniProt P08659). In words: inhibition of purified Photinus pyralis luciferase – biochemical, luminescence, purified enzyme, 2006 set, primary screen (AID 1141).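 Also: cell-free assay with purified firefly luciferase at 100 ng per well in PBS; test concentration not given here.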 The following applies: purified firefly luciferase, SteadyGlo luminescence, 30 min; higher = more signal, called active from +8 up or from −8 down.
Sequence of Luciferin 4-monooxygenase (Photinus pyralis) (P08659 whole entry, looked up): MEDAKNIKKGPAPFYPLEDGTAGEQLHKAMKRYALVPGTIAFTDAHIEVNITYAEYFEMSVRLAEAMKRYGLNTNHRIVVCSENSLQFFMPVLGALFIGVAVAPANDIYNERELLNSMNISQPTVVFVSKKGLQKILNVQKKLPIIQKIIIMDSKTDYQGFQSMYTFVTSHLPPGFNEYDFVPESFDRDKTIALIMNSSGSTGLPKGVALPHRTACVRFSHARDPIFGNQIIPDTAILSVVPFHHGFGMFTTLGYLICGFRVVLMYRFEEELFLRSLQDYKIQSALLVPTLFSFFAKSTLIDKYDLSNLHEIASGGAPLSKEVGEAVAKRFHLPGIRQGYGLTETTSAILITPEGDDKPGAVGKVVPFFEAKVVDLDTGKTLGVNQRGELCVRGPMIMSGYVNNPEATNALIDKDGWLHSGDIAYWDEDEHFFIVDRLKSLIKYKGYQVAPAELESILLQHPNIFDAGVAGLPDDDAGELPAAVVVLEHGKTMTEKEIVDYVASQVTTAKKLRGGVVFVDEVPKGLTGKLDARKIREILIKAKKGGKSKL

Sequence of Follistatin (Homo sapiens) (P19883 whole entry, looked up): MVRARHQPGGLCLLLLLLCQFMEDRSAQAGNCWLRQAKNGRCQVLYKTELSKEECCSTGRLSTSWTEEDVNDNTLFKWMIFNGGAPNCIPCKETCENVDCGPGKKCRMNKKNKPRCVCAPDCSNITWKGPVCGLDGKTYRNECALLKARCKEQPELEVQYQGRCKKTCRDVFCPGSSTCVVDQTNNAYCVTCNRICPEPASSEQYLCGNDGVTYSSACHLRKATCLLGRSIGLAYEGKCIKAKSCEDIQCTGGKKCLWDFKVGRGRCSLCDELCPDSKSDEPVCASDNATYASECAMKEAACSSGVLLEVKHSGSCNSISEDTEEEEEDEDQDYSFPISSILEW

With `C[C@@H]1C=CCC(=O)OC[C@H](C)C(=O)N[C@@H](Cc2ccccc2)C(=O)OC1`, the composite z-score in assay [1] is -0.044; in [2], -0.203; in assay [3] it was -0.0171; in assay [4], 0.0608; in assay [5], 0.927; in assay [6], 0.589. The composite z-score in the assay on Lefty1 turned out to be 0.432; in [8] it was 0.0031. Further, the results for the z-score in [7] and in [9] were -0.00638 and -0.0028 (inactive), respectively.

With `CC(CCC(=O)OC[C@H]1O[C@H](C#Cc2ccccc2)C=C[C@@H]1Oc1ccc(C)cc1)=NOC[C@@H](C)[C@H](OCc1ccccc1)C(C)C`, the composite z-score in assay [1] is 0.0009; in [2], -0.849; in [3], -0.502; in assay [4] it was -1.36; in assay [5] it was -0.554; in [6] it was -0.625. Besides, the composite z-score is -0.295 in the assay on Lefty1 and -0.726 in assay [8]. The z-score in [7] is -0.197; in [9], 1.03 (inactive).

With `C[C@@H]1CC[C@H]2C(=O)OC(Cc3ccccc3)CN2[C@H]1c1ccc(Br)cc1` (stereo not given in full), the composite z-score in [1] is 0.227; in [2], 0.238; in assay [3], -0.0103; in assay [4], 0.853; in assay [5], 0.329; in assay [6] it was 0.867. The composite z-score in the assay with Lefty1 came out at 0.789; in [8] it was 0.339. For the same molecule, the z-score is 1.57 in assay [7] and -0.679 (inactive) in assay [9].

`O=C1CCCC=C1C(O)C1CCCCC1` (stereo not given): the composite z-score is -0.481 in [1]; -0.568 in assay [2]; -0.365 in assay [3]; -0.206 in [4]; 0.316 in assay [5]; -0.297 in [6]. In addition, the composite z-score was 0.562 in the assay with Lefty1 and -0.0135 in assay [8]. Moreover, the z-score is 0.168 in assay [7] and -0.376 (inactive) in assay [9].

Regarding `COc1ccc(OC[C@@H]2CC3[C@@H](c4ccc(Br)cc4)[C@H](C)CC[C@H]3C(=O)O2)cc1` (stereo not given in full), the composite z-score is -1.08 in [1]; -0.291 in assay [2]; -0.0102 in assay [3]; 0.563 in [4]; 0.57 in assay [5]; 0.29 in [6]. The composite z-score in the assay on Lefty1 amounted to 0.74; in [8], 0.282. Also, the values for the z-score in assay [7] and in assay [9] were -0.296 and 0.294 (inactive), respectively.

Regarding `COc1ccc(COC(=O)NN=C2C[C@@H](O)[C@@H](O)[C@@H]3[C@@H]4C(=O)N(C5CCCCC5)C(=O)[C@@H]4CC[C@@H]23)cc1`, the composite z-score in [1] is 0.123; in assay [2] it was -0.0517; in assay [3] it was 0.0581; in [4], 0.0695; in assay [5] it was -0.148; in assay [6], -0.373. Further, the figures for the composite z-score (in the assay on Lefty1; in assay [8]) were -0.371 and 0.401, respectively. The z-score in [7] is 0.847; in assay [9], 0.0242 (inactive).

`CC(=O)OC[C@H]1O[C@H](CC=NO[C@@H](C)c2cc(-c3c(C)cc(C)cc3C)no2)C=C[C@@H]1OC(C)=O`: the composite z-score in assay [1] is 1.81; in assay [2], -0.375; in assay [3], -0.206; in assay [4], 0.318; in assay [5], 0.0047; in assay [6], 0.323. The figures for the composite z-score (with Lefty1; in assay [8]) were -0.0273 and 0.229, respectively. Moreover, the figures for the z-score in assay [7] and in assay [9] were -0.921 and 0.644 (inactive), respectively.

Regarding `C#CCCCON=C1[C@H]2CCn3c(=O)n(Cc4cc5c(cc4Cl)OCO5)c(=O)n3[C@H]2[C@H](O)[C@@H]2O[C@H]12`, the composite z-score is 0.229 in [1]; 0.522 in assay [2]; -0.383 in assay [3]; 0.0676 in assay [4]; 0.751 in assay [5]; 0.486 in [6]. In addition, the composite z-score is 0.748 in the assay on Lefty1 and -0.232 in assay [8]. Moreover, the values for the z-score in [7] and in assay [9] were 0.146 and 0.303 (inactive), respectively.

For `CCOC(=O)[C@H](CC(C)C)NC(=O)CCC1CC(OC(=O)NCc2ccc3c(c2)OCO3)CC2(CCCC(COC(=O)NCCc3ccc(Cl)cc3)O2)O1` (stereo not given in full), the composite z-score in [1] is 0.141; in [2], 0.653; in assay [3] it was 0.0146; in [4] it was -0.092; in assay [5] it was 0.62; in assay [6], 0.671. In addition, the composite z-score in the assay with Lefty1 is 1.14; in [8] it was 0.669. In addition, the results for the z-score in assay [7] and in assay [9] were 0.387 and 0.621 (inactive), respectively.

As to `CO[C@H]1COC(=O)CC=C[C@H](C)[C@H](OC)COC(=O)[C@@H](C)NC(=O)CC=C[C@@H]1C`, the composite z-score in [1] was 0.491; in assay [2], -1.08; in [3] it was 0.764; in assay [4] it was -2.18; in assay [5], 1.23; in assay [6] it was 1.47. Also, the figures for the composite z-score (with Lefty1; in [8]) were 1.52 and -0.206, respectively. For the same molecule, the z-score in assay [7] was -0.838; in assay [9], 1.14 (inactive).

As for `C=CC[C@@H]1C=C[C@H](ON=C(C)CCN2CCCc3nc(C)c(C)cc32)[C@@H](CO)O1`, the composite z-score in [1] was 0.229; in assay [2], 0.736; in assay [3] it was 0.817; in assay [4], -0.355; in [5] it was 1.25; in assay [6], 1. Moreover, the composite z-score in the assay with Lefty1 was 1.16; in [8], -0.205. Besides, the z-score in assay [7] is 0.289; in [9], 0.949 (inactive).

Turning to `O=C1[C@H]2[C@H]3[C@H](O)[C@H](O)CC(=NO[C@@H]4O[C@H](CO)[C@@H](O)[C@H](O)[C@H]4O)[C@@H]3CC[C@H]2C(=O)N1C[C@@H]1CCCO1`, the composite z-score in [1] is 0.142; in assay [2], 1.15; in assay [3], 0.142; in assay [4], 0.907; in [5] it was 0.396; in assay [6], 0.4. The composite z-score with Lefty1 amounted to 0.649; in assay [8], 0.326. Moreover, the z-score in [7] was -1.08; in [9], 0.954 (inactive).

Turning to `CO[C@@H]1[C@H](O)CO[C@H]1C=Cc1ccccc1`, the composite z-score in assay [1] came to 0.286; in assay [2], 0.219; in [3] it was 0.0086; in [4] it was 0.543; in [5], 0.251; in assay [6] it was 0.273. In addition, the values for the composite z-score (in the assay with Lefty1; in assay [8]) were 0.28 and -0.07, respectively. For the same molecule, the z-score in [7] was -0.75; in [9], -0.339 (inactive).

In the case of `CCN1C(=O)[C@H]2[C@H]3[C@H](O)[C@H](O)CC(=NOC(C)CN4CCCc5nc(C)c(C)cc54)[C@@H]3CC[C@H]2C1=O` (stereo not given in full), the composite z-score was -0.245 in [1]; 0.509 in [2]; 0.335 in assay [3]; 0.116 in assay [4]; 0.703 in [5]; 0.462 in [6]. Further, the values for the composite z-score (in the assay on Lefty1; in assay [8]) were 0.737 and -0.393, respectively. For the same molecule, the z-score in assay [7] was 0.623; in [9] it was 0.126 (inactive).

As for `CCOC(=O)CCN1C(=O)[C@H]2[C@H]3[C@H](O)[C@H](O)CC(=NNC(=O)OCc4ccc(OC)cc4)[C@H]3CC[C@H]2C1=O`, the composite z-score in [1] was -0.0305; in assay [2] it was 0.568; in assay [3], 0.0684; in [4], 0.446; in assay [5] it was -0.0495; in [6], 0.0077. Besides, the composite z-score in the assay with Lefty1 came out at 0.161; in assay [8] it was 0.282. Also, the figures for the z-score in [7] and in assay [9] were -0.734 and 0.624 (inactive), respectively.

As for `CO[C@H]1COC(=O)[C@H](C)COC(=O)[C@H](C)NC(=O)CC=C[C@H]1C`, the composite z-score was 0.0849 in assay [1]; -0.375 in [2]; -0.315 in assay [3]; -1.01 in [4]; 1.41 in [5]; 1.43 in assay [6]. For the same molecule, the values for the composite z-score (in the assay on Lefty1; in [8]) were 1.36 and -0.729, respectively. For the same molecule, the figures for the z-score in [7] and in [9] were 0.763 and -0.403 (inactive), respectively.

With `CC(=O)OC[C@H]1O[C@H](CC=NOC(C)CN2CCCCc3nc(C)c(C)cc32)C=C[C@@H]1OC(C)=O` (stereo not given in full), the composite z-score turned out to be 0.544 in [1]; 0.819 in [2]; 0.0336 in [3]; 0.495 in assay [4]; 1.23 in assay [5]; 0.773 in assay [6]. In addition, the results for the composite z-score (in the assay on Lefty1; in assay [8]) were 1.55 and 0.73, respectively. In addition, the results for the z-score in assay [7] and in assay [9] were -0.683 and 1.46 (inactive), respectively.
